CYP2C9 inhib = inhibitors of human CYP2C9. AID 777. actives 20% (n = 96,000). inhibition, % at 5 µM. P11712. CYP2C9 Supersomes, luciferin-H conversion, luminescence;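 active = blocking of liver enzyme CYP2C9 beyond about 50% at 5 µM, limit read from the data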
Target sequence (P11712 whole entry, looked up): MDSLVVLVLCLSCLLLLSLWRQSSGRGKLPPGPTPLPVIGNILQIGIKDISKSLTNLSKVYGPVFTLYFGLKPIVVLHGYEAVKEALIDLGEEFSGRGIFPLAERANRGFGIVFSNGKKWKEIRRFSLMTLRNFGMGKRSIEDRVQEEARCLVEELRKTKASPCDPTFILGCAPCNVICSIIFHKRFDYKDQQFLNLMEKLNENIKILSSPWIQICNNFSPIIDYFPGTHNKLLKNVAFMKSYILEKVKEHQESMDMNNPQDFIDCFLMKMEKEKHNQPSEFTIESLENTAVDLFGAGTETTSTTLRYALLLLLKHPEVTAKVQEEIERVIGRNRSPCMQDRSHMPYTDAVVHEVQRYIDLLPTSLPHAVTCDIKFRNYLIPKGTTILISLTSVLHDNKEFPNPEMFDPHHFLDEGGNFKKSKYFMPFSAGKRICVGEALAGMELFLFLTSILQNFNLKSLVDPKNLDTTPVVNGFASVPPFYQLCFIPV
CYP2C19 activ = activators of human cytochrome P450 2C19; P33261; recombinant CYP2C19, luciferin-H EGE luminescence; stronger effect = higher value; 0 = fully inhibited enzyme, 1 = untreated enzyme; activation factor at 5 µM; 96,000 tested, under 10 active;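 active = activation factor of at least 2 at 5 µM in the primary screen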;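 note: 0 = wells with 2.5 mM tranylcypromine and 1 = vehicle-only wells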
CYP2C19 inh = blocks human cytochrome P450 2C19. actives 21% (n = 96,000). CYP2C19 Supersomes, luciferin-H EGE luminescence, 30 min. inhibition, % at 5 µM. P33261;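 active = CYP2C19 inhibition above a set limit at 5 µM in the primary screen, cut at about 50% in these data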;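 note: plate controls were negative control wells for no effect and 2.5 mM tranylcypromine positive control for full effect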
CYP2C9 activ = CYP2C9 (human) activation | P11712 | recombinant CYP2C9, luciferin-H conversion, luminescence; stronger effect = higher value; factor 1 = untreated enzyme, 0 = blocked | activation factor at 5 µM | actives 1.4% (n = 96,000) | AID 1024;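 active = activation factor of 2 or more for CYP2C9 at a 5 µM dose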;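 note: 0 = sulfaphenazole-blocked wells and 1 = vehicle-only wells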
Active calls of the source: *. Rows were chosen to be rich in hits. Some 31% of all compounds tested hit in one or more screens of this group.

SMILES | CYP2C9 inhib | CYP2C19 activ | CYP2C19 inh | CYP2C9 activ
CCN(CC)C(=O)COc1ccc(-c2ccccc2)cc1 | 16.9 | 0.6 | 40.0 | 0.8
CC(C)C(=O)Nc1cccc(C(=O)Nc2nncs2)c1 | 32.1 | 0.9 | 6.6 | 0.7
Cc1cc(-c2ccccc2)nc(Oc2ccc(C(C)(C)C)cc2)c1S(C)(=O)=O | 48.2 | 1 | 4.0 | 0.5
Cc1ccc(Cl)c(NC(=S)N(CCCN2CCOCC2)Cc2ccco2)c1 | 12.7 | 0.9 | 6.3 | 0.9
CC(Nc1nc(N2CCCCC2)nc2ccccc12)c1ccccc1 (stereo not given) | 40.7 | 0.6 | 35.2 | 0.6
CC(=O)N=c1sc(C(C)(C)C)c(C)n1C | -65.2 | 0.9 | 14.9 | 1.7
COC(=O)c1cccc(COC(=O)c2ccccc2NC(=O)c2ccco2)c1 | 32.3 | 1.1 | -9.9 | 0.7
O=C(NCC1CCCC(CNC(=O)N2CCc3ccccc32)C1)N1CCc2ccccc21 (stereo not given) | 98.6* | 0.1 | 86.4* | 0
CCCCOC(=O)n1c(SCC(=O)N(CC)CC)nc2ccccc21 | 86.0* | 0.6 | 38.8 | 0.1
O=C(CN1CCC(O)CC1)N1c2ccccc2C=Cc2ccccc21 | 13.1 | 0.8 | 16.6 | 0.9
O=C1C(=C2SCCCS2)CC/C1=C\c1ccc(F)cc1 | 18.6 | 0.5 | 51.4* | 0.8
COc1cc(C(=O)OCC(=O)c2c[nH]c3ccccc23)ccc1OCC(=O)N1CCOCC1 | 77.5* | 0.5 | 51.0* | 0.2
COC(=O)C1=C(N)OC2=C(C(=O)CCC2)C1c1cccs1 (stereo not given) | 22.9 | 0.7 | 33.6 | 0.8
Cc1cc(N2C(=O)C(O)=C(C(=O)c3ccco3)C2c2cccnc2)no1 (stereo not given) | 8.2 | 1 | -0.9 | 0.9
Cc1cc(-c2csc(N)n2)c(C)n1CCC(C)C | 80.6* | 0 | 95.1* | 0.2
Cn1c(=O)c2c(ncn2Cc2ccc(Cl)c(Cl)c2)n(C)c1=O | 61.1* | 0.1 | 91.7* | 0.4
COc1ccc(N2C(=O)C3CCCN3C2=O)cc1 (stereo not given) | -24.7 | 1.1 | -11.0 | 1.2
O=C(CSc1nnc(Cc2ccccc2)o1)Nc1ccc(Br)cn1 | -1.2 | 0.7 | 32.9 | 1
Cc1nc(NC(C)c2ccccc2)c2oc3ccccc3c2n1 (stereo not given) | 60.9* | 0.6 | 44.4 | 0.4
COC(=O)c1ccccc1NC1=C/C(=N\S(=O)(=O)c2cccs2)c2ccccc2C1=O | 82.9* | 0.3 | 67.0* | 0.2
CCOC(=O)c1nnc(-c2ccccc2)nc1Oc1ccc(Cl)cc1 | 5.9 | 1 | -1.6 | 0.9
Cc1nc2ccccc2n1C(=O)c1cc(-c2ccc(Br)cc2)nc2ccccc12 | 78.8* | 0.8 | 16.8 | 0.2
Cc1cccnc1NC(=O)C1CCCN(S(=O)(=O)c2ccc3c(c2)oc(=O)n3C)C1 (stereo not given) | 40.1 | 0.8 | 23.4 | 0.6
O=C(NCCc1ccccc1)C1CCN(S(=O)(=O)c2cccc3nsnc23)CC1 | -103.6 | 0.8 | 20.8 | 2*
Cc1c(-c2ccco2)[n+](=O)c2c(n1[O-])CCCCC2 | -3.3 | 0.5 | 47.3 | 1
SMILES | CYP2C9 inhib | CYP2C19 activ | CYP2C19 inh | CYP2C9 activ
O=S(=O)(Nc1ccccc1Cl)c1ccc(F)cc1 | 50.8* | 0.1 | 89.0* | 0.5
CCOc1ccc(N2CC(C(=O)Nc3cccc(C)c3C)CC2=O)cc1 (stereo not given) | 34.0 | 0.9 | 7.7 | 0.7
CC(C)(C)C(=O)c1cn(CC(=O)NCc2ccc3c(c2)OCO3)c2ccccc12 | 50.5* | 0.5 | 52.7* | 0.5
O=C(Cc1ccccc1)N1CCCC(c2nc(-c3cccs3)no2)C1 (stereo not given) | 24.4 | 0.8 | 22.5 | 0.8
O=C1Nc2ccc(Br)cc2C1(O)Cc1ccncc1 (stereo not given) | 83.3* | 0.4 | 55.5* | 0.2
CCCN(CC1CC1)S(=O)(=O)c1ccc(-n2cnnn2)c(OC)c1 | 8.1 | 0 | 100.4* | 0.9
CCOc1ccc(S(=O)(=O)N2Cc3ccccc3CC2C(=O)NCCCn2ccnc2)cc1 (stereo not given) | 96.7* | 0 | 99.7* | 0
Cc1cc(C)nc(NC(=O)C(C)C)n1 | 15.5 | 1 | -0.8 | 0.8
Nc1cc(Cl)ccc1C(=O)OCC(=O)NC1CCS(=O)(=O)C1 (stereo not given) | -9.2 | 0.8 | 24.4 | 1.1
Fc1ccccc1CSc1nnc(-c2ccccc2)o1 | 76.7* | 0.1 | 87.3* | 0.2
COc1cccc2c(=O)n(CC(=O)NC3CCCC3)ccc12 | -76.9 | 0.8 | 22.0 | 1.8
O=c1cc(O)nc2n1CCCS2 | -4.8 | 1.1 | -7.8 | 1
O=C(CSCc1ccc(Cl)cc1)NCc1ccc2c(c1)OCO2 | 99.8* | 0.7 | 31.6 | 0
COc1ccc(-n2nnnc2SCC(=O)Nc2cccc(C)n2)cc1OC | 58.2* | 0.7 | 26.0 | 0.4
O=C(COC(=O)c1ccc(Cl)s1)c1cc2ccccc2o1 | 43.3 | 0.3 | 69.8* | 0.6
COc1cc(Nc2nc3ccccc3n3nnnc23)cc(OC)c1OC | 68.8* | 0.7 | 32.3 | 0.3
Cc1ccccc1C(=O)/C=C1\NC(=O)CS1 | 15.2 | 0.9 | 6.8 | 0.8
Cc1nc2ccccc2c(=O)n1/N=C/c1c(O)ccc2oc3c(c12)CCCC3 | 77.1* | 0.9 | 13.0 | 0.2
O=C(CSCC(=O)N1CCCCC1)Nc1nc(-c2cccs2)cs1 | 31.7 | 0.6 | 39.6 | 0.7
Cc1ccccc1CS(=O)(=O)c1nnc([C@H](Cc2ccccc2)NC(=O)OC(C)(C)C)o1 | 66.2* | 0.7 | 27.8 | 0.3
Cc1cccc(S(=O)(=O)c2c(N)n(/N=C/c3ccco3)c3nc4ccccc4nc23)c1 | 85.7* | 0.4 | 61.2* | 0.1
CCOC(=O)N1CCN(CC(=O)Nc2cc3c(cc2C(C)=O)OCO3)CC1 | 79.6* | 0.8 | 15.1 | 0.2
Nc1c(S(=O)(=O)c2ccccc2)c2nc3ccccc3nc2n1/N=C/c1ccco1 | 20.8 | 0.9 | 8.2 | 0.8
Cc1nn(C)c(Cl)c1NC(=O)OCc1ccc(Cl)cc1Cl | -14.5 | 0.3 | 67.5* | 1.1
CCOC(=O)Cc1c(C)nc2c(-c3ccccc3OC)c(C)nn2c1C | 4.9 | 0.8 | 15.6 | 1
SMILES | CYP2C9 inhib | CYP2C19 activ | CYP2C19 inh | CYP2C9 activ
CC1CCN(C(=O)CSc2nc3ccccc3c(=O)n2Cc2ccc3c(c2)OCO3)CC1 | 67.2* | 0.4 | 62.0* | 0.3
CCOc1ccc(NC(=O)COC(=O)Cc2ccc(S(=O)(=O)N3CCOCC3)s2)cc1 | 47.7 | 0.8 | 22.7 | 0.5
Cn1c(Cl)c(C(=O)Nc2ccc(Cl)cc2)c2ccccc21 | -1.8 | 0.8 | 19.6 | 1
COc1ccc(OC)c(C2C(C(C)=O)=C(O)C(=O)N2Cc2cccnc2)c1 (stereo not given) | -2.9 | 1.1 | -9.3 | 1
CN(C)S(=O)(=O)N1CCN(c2ccccc2)CC1 | 49.9 | 0.1 | 86.1* | 0.5
CCOC(=O)N1CCN(C(=O)C2CCCN(S(=O)(=O)c3ccccc3)C2)CC1 (stereo not given) | 24.2 | 0.9 | 10.2 | 0.8
C=CCN1C(=O)C(O)(CC(=O)c2c(C)n[nH]c2C)c2cc(Br)ccc21 (stereo not given) | 10.3 | 0.5 | 48.6 | 0.9
Cc1nnc(-c2cnn(C)c2N)n1Cc1cccc(Cl)c1 | 3.7 | 0.9 | 8.7 | 1

Compound activity deposited in PubChem BioAssay by Sanford-Burnham Center for Chemical Genomics.
